# Assay outcomes: PubChem, several laboratories
# ATG4B inh: blocks human ATG4B protease cleavage of LC3 substrate | AID 504462 | ATG4B cleavage of LC3-PLA2, NBD-HPC fluorescence, 1 h | actives 0.51% (n = 340,000) | inhibition, % at 8.33 µM | Q9Y4P1; in the data active means inhibition above about 40%
# Target sequence (Q9Y4P1 whole entry, looked up): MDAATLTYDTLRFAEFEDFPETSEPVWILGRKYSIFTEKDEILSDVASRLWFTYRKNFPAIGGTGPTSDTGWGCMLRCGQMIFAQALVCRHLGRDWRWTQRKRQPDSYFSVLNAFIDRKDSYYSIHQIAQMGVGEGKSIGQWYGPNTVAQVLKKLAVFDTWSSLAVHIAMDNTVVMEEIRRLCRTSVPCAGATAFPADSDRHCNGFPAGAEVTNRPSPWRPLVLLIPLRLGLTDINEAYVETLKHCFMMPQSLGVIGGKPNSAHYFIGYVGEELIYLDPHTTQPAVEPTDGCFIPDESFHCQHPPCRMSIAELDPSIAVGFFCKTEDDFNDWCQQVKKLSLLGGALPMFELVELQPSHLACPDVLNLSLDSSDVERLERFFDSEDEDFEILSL
# GRK2 aptamer HTS: inhibitors of human GRK2 displacing RNA aptamer. P25098. bead flow cytometry, FAM-aptamer displacement from GRK2. inhibition of aptamer binding, % at 10 µM. actives 0.59% (n = 330,000). AID 488847;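 active means inhibition of aptamer binding above 40%, roughly 3 SD of noise, on plates passing a quality check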;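 further: median bead fluorescence of bound FAM aptamer so fluorescent compounds give negative values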
# Efflux pump mplx: antifungal efflux pump inhibition, Nile Red retention; S. cerevisiae Candida pump triplex; inhibition, % at 10 µM; actives 0.44% (n = 330,000); AID 485275;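 active means plate passing quality check with inhibition over a set limit, or well fluorescence over plate mean plus 4 SD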;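 further: Nile Red retained in pooled yeast measured as flow cytometry median fluorescence; 0% = buffer negative control and 100% = Enniatin B positive control; higher means more Nile Red kept so more efflux inhibition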
# CR mimetic SO: lowers age-related superoxide in aged yeast cells | S. cerevisiae aged cells, superoxide DHE fluorescence; active compounds read low | actives 0.18% (n = 330,000) | AID 2690 | superoxide response (% of plate mean), % at 10 µM;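 active means superoxide response under a set limit, about three screen SD below normal, cut at about 65% in these data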;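 further: yeast aged for seven days with compound at 30 °C before DHE staining; 100% = average MFI of all compound-treated wells on the plate with controls excluded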
# ATG4B conf: confirmation of human ATG4B inhibitors; shares compounds with ATG4B inh; ATG4B protease fluorescent substrate cleavage assay; inhibition, % at 8.33 µM; actives 92% (n = 320); AID 504757; in the data active means inhibition above about 39%
# PLA2 ctr: inhibits human PLA2, flagging false ATG4B inhibitors | purified PLA2, NBD-C6-HPC fluorescence, 45 min | inhibition, % at 8.33 µM | shares compounds with ATG4B inh | actives 66% (n = 1,600); in the data active means inhibition above about 50%
# * hit, by the source's call; x = not tested or not shown. Hits are enriched below; roughly 1.6% of the tested compounds scored in any of these assays.
SMILES,ATG4B inh,GRK2 aptamer HTS,Efflux pump mplx,CR mimetic SO,PLA2 ctr,others
Cc1ccc(NC(=O)c2cc(C)nc3ccccc23)cc1,-6.2,3.0,-0.1,105.7,x,
Cc1ccc(NC(=S)NNC(=O)CSc2nc3ccccc3c(=O)n2-c2ccc(C)cc2)cc1,88.0*,2.0,0.0,98.4,92.6*,
COc1ccc(CCC(=O)N2CCN(c3ccc([N+](=O)[O-])cc3)CC2)cc1OC,-5.8,0.0,-0.2,104.6,x,
O=C(Nc1nc(-c2ccccc2)cs1)NC1CCCCC1,58.4*,3.0,0.1,124.2,65.5*,
COc1cc2c(cc1NC(=O)CSc1nnc(Cc3cccs3)n1C)oc1ccccc12,-16.7,1.0,-0.2,108.3,x,
CCC(=O)N1CCN(c2nc(CC)nc3sc4c(c23)CCCC4)CC1,54.1*,2.0,0.2,102.6,63.9*,
NC(=O)CSc1nnc(CNc2cccc(Cl)c2)n1CCc1ccccc1,49.3*,2.0,0.1,103.5,66.3*,
O=C(Nc1cccc(Cl)c1)c1cccnn1,12.6,3.0,-0.1,79.0,x,
Cn1cccc1C(=O)NC(=O)COC(=O)CC12CC3CC(CC(C3)C1)C2,62.1*,2.0,0.3,97.0,53.9*,
Cc1nc(NC(=O)CSc2cc(C)c3ccccc3n2)c(Cl)cc1Cl,40.7*,0.0,0.5,107.4,13.5,
CSc1nc2cc(Oc3cccc(Cl)c3Cl)c(Cl)cc2[nH]1,65.0*,0.0,0.0,121.1,77.1*,
CC(C)CN(C(=O)COc1ccc(Br)cc1C=O)C1CCS(=O)(=O)C1 (configuration not stated),44.6*,1.0,-0.1,96.0,53.1*,
O=C(Nc1ccccc1Cc1ccccc1)c1ccccc1NS(=O)(=O)c1ccc(Cl)s1,81.5*,1.0,-0.2,99.8,83.1*,
COC(=O)CC1C(=O)NCCN1C(=O)CSc1nc2ccccc2s1 (configuration not stated),-12.4,0.0,0.0,81.1,x,
Cc1ccc2cccc(NC3OC(=O)c4ccccc43)c2n1 (configuration not stated),-4.9,1.0,0.0,114.5,x,
Fc1ccc(CCNC(=S)Nc2ccc(F)c(Cl)c2)cc1,44.2*,0.0,0.0,106.4,45.8,ATG4B conf=58.4*
CC[C@]12c3[nH]c4ccc(Cl)cc4c3CCN1C(=O)[C@@H](CC(=O)NCC13CC4CC(CC(C4)C1)C3)C[C@@H]2C(=O)N1CCN(C(=O)c2ccco2)CC1,-16.2,4.0,0.5,101.9,x,
COc1ccc(Cl)cc1NC(=O)Nc1cccc([N+](=O)[O-])c1C,78.3*,2.0,-0.1,106.5,85.8*,
Cc1cccc(-c2nc3c(c(SCC(=O)N4CCOCC4)n2)COC(C)(C)C3)c1,11.6,1.0,0.1,98.8,x,
O=C(CCSCc1cccc(Cl)c1)NCCC1=CCCCC1,46.4*,5.0,0.1,103.0,25.0,
NC(=O)C1CCN(c2nc(-c3cccs3)cs2)CC1,45.2*,0.0,0.0,122.4,54.0*,
O=C(CN1C(=O)C2CCCCC2C1=O)OCC(=O)c1ccc(Cl)s1 (configuration not stated),-5.7,0.0,0.0,104.1,x,
COc1ccc(N(CC(=O)NCc2ccc3c(c2)OCO3)S(=O)(=O)c2ccc(O)c(C(=O)O)c2)cc1,-15.7,x,x,x,x,
COc1ccc(Cc2nnc(NC(=O)c3cccc([N+](=O)[O-])c3)s2)cc1,50.9*,0.0,0.1,120.0,4.5,
O=C1c2ccccc2C(=O)N1c1ncc(Cc2ccc(Cl)cc2)s1,80.4*,0.0,-0.2,93.2,64.5*,
SMILES,ATG4B inh,GRK2 aptamer HTS,Efflux pump mplx,CR mimetic SO,PLA2 ctr,others
Cc1ccc(-n2c(SCc3cn4ccsc4n3)nc3ccccc3c2=O)cc1,74.1*,2.0,0.4,101.6,79.0*,
N#Cc1c(N)[nH]c(=S)c(C#N)c1-c1ccccc1,3.0,1.0,-0.1,99.9,x,
Oc1c(Cl)cc(Cl)cc1C=Nc1ccc2c(c1)OCCO2,48.1*,1.0,-0.1,100.2,31.7,ATG4B conf=53.6*
COc1cccc(Sc2cc(N3CCOCC3)nc(-c3ccccc3)n2)c1,2.5,3.0,0.1,105.3,x,
Cc1ccc(N=Nc2c(N)nn(-c3ccccc3)c2N)cc1,57.3*,5.0,0.0,97.4,70.8*,
Cc1ccc(S(=O)(=O)c2nc(Nc3ccccc3C#N)sc2Cl)cc1,1.5,0.0,0.0,94.2,x,
COC(=O)C1(C)NCCc2c1[nH]c1ccccc21 (configuration not stated),4.6,2.0,0.0,80.7,x,
Cc1ccc(-c2cc(-c3ccccc3Cl)[nH]n2)c(O)c1,68.0*,1.0,0.2,103.9,77.0*,
